According to PubChem BioAssay:
Activity calls are given as the source filed them.

Columns and labels:
[1] = target: Albumin (Bos taurus) (UniProt P02769); assay: compounds binding labelled BSA control protein – biochemical, small-molecule microarray, Alexa647 label, 635/667 nm fluorescence, artefact control for SMM control protein annotation, profiling panel (AID 1118); details: BSA-A647 binding, fluorescence 635 nm, higher = more signal;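 note: score merges 667 nm emission intensity and signal-to-noise per printed compound spot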
Albumin (Bos taurus), sequence (P02769 whole entry, looked up): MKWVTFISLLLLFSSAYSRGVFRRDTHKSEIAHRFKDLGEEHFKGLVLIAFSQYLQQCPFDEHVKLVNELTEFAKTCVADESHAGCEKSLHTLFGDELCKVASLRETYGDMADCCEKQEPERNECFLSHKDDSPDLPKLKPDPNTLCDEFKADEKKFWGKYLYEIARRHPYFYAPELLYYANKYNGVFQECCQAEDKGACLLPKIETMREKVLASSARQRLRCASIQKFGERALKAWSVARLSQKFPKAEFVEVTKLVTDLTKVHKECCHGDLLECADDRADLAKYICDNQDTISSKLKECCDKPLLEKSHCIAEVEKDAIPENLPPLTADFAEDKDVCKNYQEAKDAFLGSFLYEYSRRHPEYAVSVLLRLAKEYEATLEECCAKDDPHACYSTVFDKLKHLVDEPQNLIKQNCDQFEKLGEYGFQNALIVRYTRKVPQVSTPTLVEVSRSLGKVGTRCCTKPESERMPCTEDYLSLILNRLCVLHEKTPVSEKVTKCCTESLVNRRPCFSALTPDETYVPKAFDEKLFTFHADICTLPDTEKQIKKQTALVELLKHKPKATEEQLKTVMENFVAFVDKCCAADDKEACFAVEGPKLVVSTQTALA

[2] = probe aXIP binding to arrayed compounds – biochemical, NeuroSMM set, 635/667 nm fluorescence, primary screen (AID 1119); details: small-molecule microarray, higher = more signal, called active from +8 up or from −8 down;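 note: probe is the protein aXip251-270 applied at 1 µg/mL to compound-printed slides; binding of probe to printed compounds measured as 667 nm fluorescence plus signal to noise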
[3] = probe aNOTCH3 binding on compound microarray – biochemical, small-molecule microarray, 635/667 nm fluorescence, primary screen (AID 1120); details: higher = more signal;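 note: probe is a biotin-tagged antibody raised against NOTCH3 rather than NOTCH3 protein; score merges spot fluorescence near 667 nm with spot signal to noise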
[4] = probe aNOTCH2 binding on compound microarray – biochemical, small-molecule microarray, 635/667 nm fluorescence, primary screen (AID 1121); details: higher = more signal;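 note: score merges feature fluorescence read at 667 nm with its signal to noise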
[5] = target: Carbonic anhydrase 2 (Homo sapiens) (UniProt P00918); assay: compounds binding carbonic anhydrase 2 – biochemical, small-molecule microarray, Alexa647-labelled CAII, profiling panel (AID 1122); details: CAII-A647 binding fluorescence, higher = more signal
[6] = COS7 lysate on small-molecule microarray, probe aHis, 635 nm (AID 1123); details: COS7 cell lysate, fluorescence, higher = more signal;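 note: z-score combines 667nm fluorescence intensity with signal-to-noise per printed compound spot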
[7] = probe aLAP1 signal on lysate-treated microarray – cell lysate, small-molecule microarray, COS7 lysate, primary screen (AID 1124); details: probe aLAP1, fluorescence, higher = more signal;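 note: lysate comes from COS7 cells expressing LAP1 and is applied at 0.3 µg/mL; score merges spot fluorescence near 667 nm with signal-to-noise over triplicate slides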
[8] = tested on: Sam68 (KHDRBS1); assay: compounds binding KHDRBS1 protein – biochemical, small-molecule microarray, 635 nm fluorescence, primary screen (AID 1125); details: higher = more signal;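 note: score merges 667 nm channel intensity with signal to noise over triplicate slides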
[9] = tested on: Chordin-like protein 2 (CHRDL2); assay: compounds binding chordin-like 2 – biochemical, small-molecule microarray, 635 nm fluorescence, primary screen (AID 1126); details: fluorescence 635 nm, higher = more signal;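 note: printed compound slides probed with Chrdl2 protein at 4 µg/mL for 1 h at 4 C; score merges 667 nm emission intensity with signal to noise over three replicate slides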
[10] = target: Concanavalin-A (Canavalia ensiformis) (UniProt P02866); assay: compounds binding concanavalin A lectin – biochemical, small-molecule microarray, Alexa647 label, 635 nm, artefact control for SMM control protein annotation, primary screen (AID 1127); details: ConA-A647 binding fluorescence, higher = more signal;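 note: z combines 667 nm emission intensity with signal-to-noise across three replicate slides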
Concanavalin-A (Canavalia ensiformis), sequence (P02866 whole entry, looked up): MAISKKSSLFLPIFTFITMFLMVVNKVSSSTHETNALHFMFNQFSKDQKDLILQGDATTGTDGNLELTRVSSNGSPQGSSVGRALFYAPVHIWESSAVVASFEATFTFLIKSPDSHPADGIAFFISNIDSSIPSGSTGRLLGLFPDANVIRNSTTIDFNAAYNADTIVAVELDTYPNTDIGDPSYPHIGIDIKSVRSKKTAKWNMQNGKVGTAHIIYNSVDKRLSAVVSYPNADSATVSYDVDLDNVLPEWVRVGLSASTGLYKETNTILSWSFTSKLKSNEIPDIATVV

[11] = compounds binding Alexa647 anti-His antibody – biochemical, small-molecule microarray, 635 nm fluorescence, artefact control for SMM control protein annotation, primary screen (AID 1128); details: higher = more signal;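 note: score merges feature fluorescence with signal-to-noise for each printed compound spot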
[12] = tested on: Human papillomavirus type 1a E7 protein (residues 1-88); assay: HPV1a E7 small-molecule binders, primary screen, biochemical, small-molecule microarray, residues 1-88, 635 nm (AID 1129); details: small-molecule microarray binding, fluorescence 635 nm; higher = more signal
[13] = target: Focal adhesion kinase 1 (Homo sapiens) (UniProt Q05397); assay: PTK2 protein binding on printed compound slides – biochemical, small-molecule microarray, 635/667 nm fluorescence, BSA, DTT, primary screen (AID 1130); details: 635 nm fluorescence, higher = more signal;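 note: composite of spot emission at 667 nm and signal to noise over triplicate slides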
Focal adhesion kinase 1 (Homo sapiens), sequence (Q05397 whole entry, looked up): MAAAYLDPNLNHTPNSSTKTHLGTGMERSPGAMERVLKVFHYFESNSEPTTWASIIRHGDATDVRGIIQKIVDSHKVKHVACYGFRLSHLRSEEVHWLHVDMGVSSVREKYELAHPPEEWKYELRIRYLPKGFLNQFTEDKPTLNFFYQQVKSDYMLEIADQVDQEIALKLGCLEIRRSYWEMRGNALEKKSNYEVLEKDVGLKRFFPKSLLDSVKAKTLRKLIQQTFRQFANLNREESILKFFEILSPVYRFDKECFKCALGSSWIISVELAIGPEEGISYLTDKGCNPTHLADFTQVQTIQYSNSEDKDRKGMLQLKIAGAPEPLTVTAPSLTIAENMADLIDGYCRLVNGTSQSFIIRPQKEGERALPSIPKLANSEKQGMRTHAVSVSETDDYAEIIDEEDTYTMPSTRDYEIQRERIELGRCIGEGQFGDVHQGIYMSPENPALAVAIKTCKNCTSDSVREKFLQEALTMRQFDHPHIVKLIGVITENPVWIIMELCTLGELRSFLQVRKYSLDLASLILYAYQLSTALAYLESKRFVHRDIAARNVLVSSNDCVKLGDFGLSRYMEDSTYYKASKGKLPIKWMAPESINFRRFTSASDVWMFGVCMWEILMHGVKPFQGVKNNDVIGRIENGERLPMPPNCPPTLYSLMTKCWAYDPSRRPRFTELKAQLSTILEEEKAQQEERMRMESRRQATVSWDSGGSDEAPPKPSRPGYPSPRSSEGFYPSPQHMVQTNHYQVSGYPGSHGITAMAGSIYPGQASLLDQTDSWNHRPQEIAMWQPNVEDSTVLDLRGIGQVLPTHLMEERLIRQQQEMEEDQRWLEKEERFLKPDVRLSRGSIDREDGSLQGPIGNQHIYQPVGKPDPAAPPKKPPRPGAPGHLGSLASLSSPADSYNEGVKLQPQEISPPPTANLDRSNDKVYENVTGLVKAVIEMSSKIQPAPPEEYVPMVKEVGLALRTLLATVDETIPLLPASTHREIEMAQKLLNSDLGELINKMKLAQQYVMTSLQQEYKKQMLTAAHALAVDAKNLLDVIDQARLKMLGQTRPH

[14] = tested on: Fibrinogen (Alexa647-labelled); assay: Alexa647-fibrinogen binding to printed small molecules – biochemical, small-molecule microarray, 635/667 nm fluorescence, artefact control for SMM control-protein annotation, profiling panel (AID 1131); details: fibrinogen-A647 binding fluorescence, higher = more signal;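 note: z-score merges 667 nm fluorescence with per-spot signal-to-noise over triplicate slides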
[15] = target: Follistatin (Homo sapiens) (UniProt P19883); assay: FST protein binding to printed compounds – biochemical, small-molecule microarray, 635/667 nm fluorescence, primary screen (AID 1132); details: 635 nm fluorescence, higher = more signal
Follistatin (Homo sapiens), sequence (P19883 whole entry, looked up): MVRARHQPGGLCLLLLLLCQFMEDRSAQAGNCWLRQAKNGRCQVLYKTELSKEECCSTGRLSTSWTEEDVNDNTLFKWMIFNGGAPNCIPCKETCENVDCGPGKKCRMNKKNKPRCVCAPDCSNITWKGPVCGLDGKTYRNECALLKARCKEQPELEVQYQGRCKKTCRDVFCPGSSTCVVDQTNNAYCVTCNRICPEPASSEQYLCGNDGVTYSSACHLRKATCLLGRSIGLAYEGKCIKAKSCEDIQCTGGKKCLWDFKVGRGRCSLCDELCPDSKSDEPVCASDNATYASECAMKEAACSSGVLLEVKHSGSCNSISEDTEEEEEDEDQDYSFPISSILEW

[16] = target: Fibroblast growth factor 2 (Homo sapiens) (UniProt P09038); assay: basic fibroblast growth factor binding to printed compounds – biochemical, small-molecule microarray, 635/667 nm fluorescence, primary screen (AID 1133); details: FGF2, fluorescence 635/667, higher = more signal
Fibroblast growth factor 2 (Homo sapiens), sequence (P09038 whole entry, looked up): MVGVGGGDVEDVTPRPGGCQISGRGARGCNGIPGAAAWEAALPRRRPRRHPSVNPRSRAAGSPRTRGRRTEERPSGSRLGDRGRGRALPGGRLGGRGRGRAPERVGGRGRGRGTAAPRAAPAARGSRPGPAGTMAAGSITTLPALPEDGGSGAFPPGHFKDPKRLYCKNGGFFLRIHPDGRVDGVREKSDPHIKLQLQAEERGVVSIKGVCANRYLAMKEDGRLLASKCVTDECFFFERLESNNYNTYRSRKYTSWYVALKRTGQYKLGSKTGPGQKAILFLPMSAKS

[17] = JC-1 mitochondrial potential readout, lung cancer cells – cell-based, A549, JC-1 fluorescence, basal, 24 h, 100 nL, profiling panel (AID 1138); details: higher = more signal;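 note: A549 lung adenocarcinoma cells under basal conditions with no added stimulus; test concentration not given here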
[18] = tested on: Lefty1; assay: Lefty1 protein binding to printed compounds – biochemical, small-molecule microarray, 635/667 nm fluorescence, primary screen (AID 1139); details: fluorescence 635/667, higher = more signal
[19] = tested on: wheat germ agglutinin (Triticum aestivum), Alexa647-labelled; assay: Alexa647-WGA lectin binding to printed small molecules – biochemical, small-molecule microarray, 635/667 nm fluorescence, artefact control for SMM control-protein annotation, profiling panel (AID 1140); details: WGA-A647 binding, 635 nm fluorescence, higher = more signal;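 note: score merges 667 nm feature emission with signal to noise over triplicate slides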
[20] = target: Luciferin 4-monooxygenase (Photinus pyralis) (UniProt P08659); assay: inhibition of purified Photinus pyralis luciferase – biochemical, luminescence, purified enzyme, 2006 set, primary screen (AID 1141); details: purified firefly luciferase, SteadyGlo luminescence, 30 min; higher = more signal, called active from +8 up or from −8 down;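 note: cell-free assay with purified firefly luciferase at 100 ng per well in PBS; test concentration not given here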
Luciferin 4-monooxygenase (Photinus pyralis), sequence (P08659 whole entry, looked up): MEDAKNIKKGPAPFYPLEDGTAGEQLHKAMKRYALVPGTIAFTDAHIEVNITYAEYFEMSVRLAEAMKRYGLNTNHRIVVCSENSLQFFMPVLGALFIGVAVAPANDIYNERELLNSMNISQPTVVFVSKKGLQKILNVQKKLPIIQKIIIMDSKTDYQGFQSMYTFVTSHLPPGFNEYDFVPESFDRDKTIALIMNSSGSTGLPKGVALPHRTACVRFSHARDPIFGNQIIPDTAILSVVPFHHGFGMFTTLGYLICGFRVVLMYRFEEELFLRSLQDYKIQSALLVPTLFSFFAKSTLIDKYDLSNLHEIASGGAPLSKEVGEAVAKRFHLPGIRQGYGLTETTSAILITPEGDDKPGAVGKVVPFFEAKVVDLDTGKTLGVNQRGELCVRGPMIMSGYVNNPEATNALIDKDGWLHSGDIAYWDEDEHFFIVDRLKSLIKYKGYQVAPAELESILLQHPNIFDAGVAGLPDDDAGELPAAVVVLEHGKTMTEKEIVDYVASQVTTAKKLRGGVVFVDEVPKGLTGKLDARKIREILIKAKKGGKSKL

| Compound | composite z-score [1] | composite Z-score [2] | composite z-score [3] | composite z-score [4] | composite z-score [5] | composite z-score [6] | composite z-score [7] | composite z-score [8] | composite z-score [9] | composite z-score [10] | composite z-score [11] | composite z-score [12] | composite z-score [13] | composite z-score [14] | composite z-score [15] | composite z-score [16] | z-score [17] | composite z-score [18] | composite z-score [19] | z-score [20] |
| --- | --- | --- | --- | --- | --- | --- | --- | --- | --- | --- | --- | --- | --- | --- | --- | --- | --- | --- | --- | --- |
| C#C[C@H]1Oc2ccccc2S(=O)(=O)N2CCC[C@@H]12 | -1.3 | -0.0662 (inactive) | 0.0026 | -0.0548 | -0.156 | -0.117 | 0.0504 | -0.399 | 0.839 | -1.55 | -0.233 | -0.704 | -0.434 | -0.597 | 0.963 | 0.0278 | 0.092 | 1.51 | -0.719 | 0.119 (inactive) |
| CC(=O)NCCCC[C@@H]1NC(=O)[C@@H]2C[C@H](C(=O)NCCCCCC[N+](C)(C)C)[C@H](c3cccc(OCCO)c3)N2C1=O | -0.384 | 0.13 (inactive) | 0.163 | -0.0896 | 0.675 | 1.53 | 0.348 | 1.22 | 1.13 | 1.09 | 2.89 | 1.17 | 0.202 | 0.416 | 1.39 | 1.69 | -0.972 | 1.26 | 0.548 | 0.364 (inactive) |
| Cc1ccc(S[C@]2(C(=O)NCCCN(C)C)CC(=O)N(C(C)C)[C@@H]2c2ccc(CO)cc2I)cc1 | 0.746 | -0.181 (inactive) | -0.004 | -0.127 | 0.721 | 1.23 | 0.693 | 0.271 | -0.0376 | 0.257 | -0.537 | -0.393 | 0.225 | -0.952 | 0.296 | -1.01 | 1.97 | 0.0228 | -0.19 | 0.216 (inactive) |
| O=C(NCc1ccccc1)[C@@H]1c2ccccc2C(=O)N(Cc2cc(F)cc(C(F)(F)F)c2)[C@H]1c1ccc(CO)cc1 | 0.491 | 0.318 (inactive) | -0.0477 | -0.124 | 0.589 | 1.67 | 0.662 | 1.27 | 0.161 | 0.769 | 2.54 | 1.19 | 0.187 | 0.571 | 1.27 | 0.339 | 1.45 | 0.61 | 0.144 | -1.13 (inactive) |
| CC[C@@H]1C=C(C(=O)O)[C@H](c2ccc(C(C)C)cc2)N1S(=O)(=O)c1ccc(C)cc1 | 0.987 | 1.1 (inactive) | 0.42 | 0.346 | 0.796 | 2.85 | 1.63 | 1.3 | -0.557 | 1.21 | 2.08 | 1.21 | 1.17 | 1.03 | 0.919 | 0.52 | -1.25 | 0.0565 | 1.35 | 0.734 (inactive) |
| C[N+](C)(C)CCCC[C@@H]1NC(=O)[C@@H]2C[C@H](C(=O)NCCCCCCNC(=O)CS)[C@H](c3cccc(OCCO)c3)N2C1=O | -0.658 | 0.802 (inactive) | -0.0984 | -0.174 | 0.332 | 1.04 | 0.264 | 0.129 | 0.393 | -0.258 | 1.89 | -0.208 | -0.379 | 0.552 | 1.27 | 1.2 | 0.332 | 1.29 | 0.585 | -1.45 (inactive) |
